# According to PubChem BioAssay AID1159580 (chemical genetic matrix, 2015):
# Where “and” joins values, the source holds several entries; their conditions need not be identical. Equal entries are not always repeated. About 2,000 (36%) of roughly 5,500 compounds were called active. Another 18% or so got no clear call; they are omitted. Some of the results follow. Values without a mark were called inactive. No stated cut-off is given here; in the data, active means normalized growth mostly below about 0.91 (no sharp cut-off); inconclusive means no clear call, values can overlap the other calls; inactive means mostly above about 0.92.
# Test: chemical genetic growth profiling, strain panel (AID 1159580);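 further: tested at 20 µM; growth read once vehicle control cultures reached saturation at 30 °C; 1 = growth at the plate median or of vehicle wells; lower values mean less growth of the strain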
# Details: S. cerevisiae deletion strains, growth OD
smiles,measurement,setting,value
CC(CN(C)C)CN1c2ccccc2Sc2ccccc21 (configuration not stated),normalized growth,"locus YAL013W, strain DEP1, hits give low values",0.993
same,normalized growth,"locus YAL021C, strain ccr4, hits give low values",0.99
same,normalized growth,"locus YAL026C, strain drs2, hits give low values",0.951
same,normalized growth,"locus YAL030W, strain snc1, hits give low values",1.02
same,normalized growth,"locus YBL061C, strain skt5, hits give low values",1.02
same,normalized growth,"locus YBR009C, strain hhf1, hits give low values",1.02
same,normalized growth,"locus YBR021W, strain FUR4, hits give low values",0.818 (active)
same,normalized growth,"locus YBR023C, strain chs3, hits give low values",1.02
same,normalized growth,"locus YBR171W, strain sec66, hits give low values",1.04
same,normalized growth,"locus YBR229C, strain ROT2, hits give low values",0.992
same,normalized growth,"locus YBR231C, strain swc5, hits give low values",1.03
same,normalized growth,"locus YBR279W, strain paf1, hits give low values",1.02
same,normalized growth,"locus YCL011C, strain gbp2, hits give low values",1.02
same,normalized growth,"locus YCL016C, strain dcc1, hits give low values",1.01
same,normalized growth,"locus YCL029C, strain bik1, hits give low values",0.989
same,normalized growth,"locus YCL061C, strain MRC1, hits give low values",1.02
same,normalized growth,"locus YCL069W, strain vba3, hits give low values",1.02
same,normalized growth,"locus YCR088W, strain abp1, hits give low values",1.02
same,normalized growth,"locus YDL005C, strain med2, hits give low values",1.02
same,normalized growth,"locus YDL035C, strain GPR1, hits give low values",0.985
same,normalized growth,"locus YDL040C, strain nat1, hits give low values",1.01
same,normalized growth,"locus YDL074C, strain BRE1, hits give low values",0.933
same,normalized growth,"locus YDL101C, strain DUN1, hits give low values",0.985
same,normalized growth,"locus YDL134C, strain PPH21, hits give low values",0.979
same,normalized growth,"locus YDL185W, strain tfp1, hits give low values",0.974
same,normalized growth,"locus YDL192W, strain arf1, hits give low values",0.998
same,normalized growth,"locus YDR001C, strain nth1, hits give low values",1.01
same,normalized growth,"locus YDR069C, strain doa4, hits give low values",1.01
same,normalized growth,"locus YDR101C, strain arx1, hits give low values",0.988
same,normalized growth,"locus YDR137W, strain rgp1, hits give low values",1.22 [resistant] (active)
same,normalized growth,"locus YDR150W, strain NUM1, hits give low values",1.01
same,normalized growth,"locus YDR159W, strain sac3, hits give low values",1.03
same,normalized growth,"locus YDR162C, strain NBP2, hits give low values",0.991
same,normalized growth,"locus YDR195W, strain ref2",1.13
same,normalized growth,"locus YDR297W, strain sur2, hits give low values",1.01
same,normalized growth,"locus YDR318W, strain mcm21, hits give low values",0.974
same,normalized growth,"locus YDR334W, strain swr1, hits give low values",1.02
same,normalized growth,"locus YDR335W, strain msn5, hits give low values",1.02
same,normalized growth,"locus YDR388W, hits give low values",0.966
same,normalized growth,"locus YDR392W, strain spt3, hits give low values",1.07
same,normalized growth,"locus YDR502C, strain sam2, hits give low values",0.99
same,normalized growth,"locus YEL003W, strain gim4, hits give low values",0.988
same,normalized growth,"locus YEL037C, strain rad23, hits give low values",1.01
same,normalized growth,"locus YEL061C, strain CIN8 (second series), hits give low values",1.02
same,normalized growth,"locus YEL061C, strain CIN8, hits give low values",0.994
same,normalized growth,"locus YER015W, strain faa2, hits give low values",1.03
same,normalized growth,"locus YER016W, strain bim1, hits give low values",1.02
same,normalized growth,"locus YER110C, hits give low values",0.999
same,normalized growth,"locus YER111C, strain swi4, hits give low values",1.03
same,normalized growth,"locus YER155C, strain BEM2 (second series), hits give low values",1.04
same,normalized growth,"locus YER155C, strain BEM2, hits give low values",0.99
same,normalized growth,"locus YER167W, strain BCK2, hits give low values",0.997
same,normalized growth,"locus YFR010W, strain ubp6, hits give low values",0.985
same,normalized growth,"locus YGL078C, strain dbp3, hits give low values",0.986
same,normalized growth,"locus YGL086W, strain mad1, hits give low values",0.991
same,normalized growth,"locus YGL167C, strain pmr1, hits give low values",1.03
same,normalized growth,"locus YGL173C, strain kem1, hits give low values",1.03
same,normalized growth,"locus YGL227W, strain vid30, hits give low values",1.02
same,normalized growth,"locus YGL240W, strain doc1, hits give low values",1.03
same,normalized growth,"locus YGL248W, strain PDE1, hits give low values",0.995
same,normalized growth,"locus YGL253W, strain hxk2, hits give low values",1.02
same,normalized growth,"locus YGR078C, strain PAC10, hits give low values",0.958
same,normalized growth,"locus YGR135W, strain pre9, hits give low values",0.944
same,normalized growth,"locus YGR229C, strain SMI1, hits give low values",0.911
same,normalized growth,"locus YGR252W, strain gcn5, hits give low values",0.917
same,normalized growth,"locus YHR013C, strain ard1, hits give low values",1.04
same,normalized growth,"locus YHR027C, strain rpn1, hits give low values",1.05
same,normalized growth,"locus YHR030C, strain SLT2, hits give low values",0.983 and 1
same,normalized growth,"locus YHR079C, strain IRE1 (second series), hits give low values",0.985
same,normalized growth,"locus YHR079C, strain IRE1, hits give low values",0.993
same,normalized growth,"locus YHR094C, strain hxt1, hits give low values",0.993
same,normalized growth,"locus YHR129C, strain ARP1, hits give low values",0.989
same,normalized growth,"locus YHR142W, strain chs7, hits give low values",1.01
same,normalized growth,"locus YHR200W, strain rpn10, hits give low values",0.988
same,normalized growth,"locus YIL066C, strain RNR3, hits give low values",0.972
same,normalized growth,"locus YIL073C, strain SPO22, hits give low values",0.991
same,normalized growth,"locus YIL125W, strain kgd1, hits give low values",0.996
same,normalized growth,"locus YIR030C, strain dcg1, hits give low values",0.989
same,normalized growth,"locus YJL092W, strain hpr5, hits give low values",1.01
same,normalized growth,"locus YJL095W, strain BCK1 (second series), hits give low values",1.01
same,normalized growth,"locus YJL095W, strain BCK1, hits give low values",0.861 and 1
same,normalized growth,"locus YJL115W, strain asf1, hits give low values",1.01
same,normalized growth,"locus YJL129C, strain trk1, hits give low values",1.11
same,normalized growth,"locus YJL134W, strain LCB3, hits give low values",0.992
same,normalized growth,"locus YJL154C, strain vps35, hits give low values",1.02
same,normalized growth,"locus YJL164C, strain tpk1, hits give low values",1.02
same,normalized growth,"locus YJL166W, strain qcr8, hits give low values",1.02
same,normalized growth,"locus YJL168C, strain set2, hits give low values",0.993
same,normalized growth,"locus YJL187C, strain SWE1 (second series), hits give low values",0.957
same,normalized growth,"locus YJL187C, strain SWE1, hits give low values",1.01
same,normalized growth,"locus YJR043C, strain POL32, hits give low values",1.02
same,normalized growth,"locus YJR066W, strain TOR1, hits give low values",0.937
